Reference: PubChem BioAssay (NCATS)
Results filed as inconclusive are left out. Unless noted, calls come from the whole dose curve; as a rule, active = well fitted curve in either direction with a large enough effect (not every such curve was filed as active); inconclusive = small, poorly fitted or top-dose-only effect, or another doubt; inactive = flat fitted curve, though single readings scatter.

Experiments:
[1] = AP1 Signaling Pathway (AID 357); conditions: ME-180 AP-1-bla reporter, EGF-induced, beta-lactamase ratio, 5 h; at 17.2 µM (top of the series) unless noted;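 note: ME-180 reporter cells stimulated with EGF at its EC50 level; % is set by controls: 0 for no effect and ±100 for the full control effect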
Summary of the method: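 Cells are seeded overnight, exposed to compound titrations and an EC50 level of EGF for 5 hours at 37 °C, then loaded with CCF4 dye for 2.5 hours. Beta-lactamase activity under the AP-1 element is read as a blue/green ratio.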

[2] = NFAT Signaling Pathway (AID 444); conditions: Jurkat NFAT-bla M1, carbachol, beta-lactamase ratio, 5 h; at 17.2 µM (top of the series) unless noted;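 note: carbachol stimulus at about its EC50 of 1 µM final; % is set by controls: 0 for no effect and ±100 for the full control effect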
Summary of the method: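 Jurkat cells carrying an NFAT-driven β-lactamase reporter and co-transfected muscarinic M1 receptor were treated with compound plus carbachol (1 uM final, an EC50 level) for 5 h at 37 °C. CCF4 loading followed for 1 h at RT; 460/530 nm ratio gave %activity.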

[3] = Stat Signaling Pathway (AID 446); conditions: ME-180 (cervical carcinoma) SIE beta-lactamase reporter, IL-6 stimulated, 5 h; at 17.2 µM (top of the series) unless noted;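 note: ME-180 cervical cancer cells given 40 pM IL-6 alongside compound; SIE-controlled beta-lactamase reporter measured as 460/530 nm FRET emission ratio; % is set by controls: 0 for no effect and ±100 for the full control effect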
Summary of the method: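 Normalization used AC90 stimulation (300 pM IL-6) and AC90 inhibition (125 nM pan-JAK inhibitor at 40 pM IL-6). The underlying signal is SIE-driven beta-lactamase in ME-180 cells after 5 h IL-6 exposure with compound.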

[4] = biological target: Glucocorticoid receptor (Homo sapiens) (UniProt P04150); assay: GR-GFP Redistribution (AID 450;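 active = compounds whose dose series gives a full or clear partial fitted curve of increased nuclear translocation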; note: potency is the fitted concentration of half-maximal effect)
Sequence of Glucocorticoid receptor (Homo sapiens) (P04150 whole entry, looked up): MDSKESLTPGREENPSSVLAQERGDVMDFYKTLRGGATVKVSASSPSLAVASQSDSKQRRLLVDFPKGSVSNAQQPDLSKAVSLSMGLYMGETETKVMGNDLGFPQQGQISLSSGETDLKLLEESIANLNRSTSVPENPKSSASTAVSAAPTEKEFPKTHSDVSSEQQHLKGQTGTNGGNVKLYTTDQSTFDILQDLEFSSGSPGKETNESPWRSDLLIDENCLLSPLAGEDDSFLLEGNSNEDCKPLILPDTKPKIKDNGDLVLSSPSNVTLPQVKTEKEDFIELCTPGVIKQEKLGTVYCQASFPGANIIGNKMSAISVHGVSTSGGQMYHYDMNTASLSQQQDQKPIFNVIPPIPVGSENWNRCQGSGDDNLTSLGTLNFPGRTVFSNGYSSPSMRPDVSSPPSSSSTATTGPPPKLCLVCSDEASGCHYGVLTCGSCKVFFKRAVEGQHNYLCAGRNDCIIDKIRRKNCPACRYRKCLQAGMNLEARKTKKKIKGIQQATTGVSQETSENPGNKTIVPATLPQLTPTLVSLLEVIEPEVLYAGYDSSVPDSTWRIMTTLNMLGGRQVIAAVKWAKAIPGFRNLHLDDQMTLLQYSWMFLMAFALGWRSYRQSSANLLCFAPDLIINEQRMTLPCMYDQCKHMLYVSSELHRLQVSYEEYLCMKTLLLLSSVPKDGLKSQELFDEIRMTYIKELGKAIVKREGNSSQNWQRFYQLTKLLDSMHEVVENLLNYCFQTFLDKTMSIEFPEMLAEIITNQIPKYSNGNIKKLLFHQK

CCOC(=O)c1ccc(NC(=O)COc2ccccc2OC)cc1
inactive: activity change, negative = inhibition [1] -16.3% | activity change, negative = inhibition [2] 0.388% | activity, negative = inhibition [3] 2.17% | Potency [4] > 20.6 µM

CN(C)/C=C1\N=C(c2ccc(Cl)cc2Cl)OC1=O
inactive: activity change, negative = inhibition [1] -19.5% | activity change, negative = inhibition [2] -5.67% | activity, negative = inhibition [3] 3.89% | Potency [4] > 20.6 µM

CCOC(=O)C1Cc2c([nH]c3ccccc23)C(C)N1 (stereo not given)
inactive: activity change, negative = inhibition [1] -10.7% | activity change, negative = inhibition [2] 2.1% | activity, negative = inhibition [3] -9.52% | Potency [4] > 20.6 µM

Cc1ccc(NC(=O)Cn2nc(C)c3ccccc3c2=O)cc1
inactive: activity change, negative = inhibition [1] 14.3% | activity change, negative = inhibition [2] 10.1% | activity, negative = inhibition [3] 6.34% | Potency [4] > 20.6 µM

O/N=C(\c1ccc2c(c1)OCCO2)C1CCCCC1
inactive: activity change, negative = inhibition [1] -6.69% | activity change, negative = inhibition [2] -7.17% | activity, negative = inhibition [3] -14% | Potency [4] > 20.6 µM

Cc1cc(C)n(CC2CC(=O)N(c3ccc(Cl)c(Cl)c3)C2=O)n1 (stereo not given)
inactive: activity change, negative = inhibition [1] -14.3% | activity change, negative = inhibition [2] -11.5% | activity, negative = inhibition [3] 0.577% | Potency [4] > 20.6 µM

COc1ccc2oc(=O)c(-c3nc(C)cs3)cc2c1
inactive: activity change, negative = inhibition [1] 19.7% | activity change, negative = inhibition [2] -8.83% | activity, negative = inhibition [3] 17.3% | Potency [4] > 20.6 µM

CCOc1cc(CN2CCOCC2)cc(C(C)=O)c1
inactive: activity change, negative = inhibition [1] 14.3% | activity change, negative = inhibition [2] -4.27% | activity, negative = inhibition [3] 1.95% | Potency [4] > 20.6 µM

COc1cc(S(=O)(=O)N2CCN(c3ccc(F)cc3)CC2)ccc1Cl
inactive: activity change, negative = inhibition [1] 5.09% | activity change, negative = inhibition [2] -11.7% | activity, negative = inhibition [3] -12.1% | Potency [4] > 20.6 µM

CCCCOC(=O)CSC1=C(C#N)C(c2ccccc2OC)C(C#N)C(=O)N1 (stereo not given)
inactive: activity change, negative = inhibition [1] -23.2% | activity change, negative = inhibition [2] 20.9% | activity, negative = inhibition [3] -14% | Potency [4] > 20.6 µM

CC(=O)c1cc(C#N)c(SCc2ccncc2)nc1C
inactive: activity change, negative = inhibition [1] -9.02% | activity change, negative = inhibition [2] -4.04% | activity, negative = inhibition [3] -3.61% | Potency [4] > 20.6 µM

COC(=O)c1ccc(CSc2nc(N3CCOCC3)c3c(c2C#N)CC(C)(C)OC3)o1
inactive: activity change, negative = inhibition [1] -9.04% | activity change, negative = inhibition [2] -8.92% | activity, negative = inhibition [3] 20% | Potency [4] > 20.6 µM

Cc1cc(=O)n(CCC(=O)O)c2ccccc12
inactive: activity change, negative = inhibition [1] 4.89% | activity change, negative = inhibition [2] 1.73% | activity, negative = inhibition [3] 3.32% | Potency [4] > 20.6 µM

c1ccc(-c2nnc3n2N=C(c2ccc4c(c2)OCO4)CS3)nc1
inactive: activity change, negative = inhibition [1] 2.99% | activity change, negative = inhibition [2] 19.9% | activity, negative = inhibition [3] -6.24% | Potency [4] > 20.6 µM

COc1cc(C(=O)NCC(=O)n2nc(C)cc2C)cc(OC)c1OC
inactive: activity change, negative = inhibition [1] 0.479% | activity change, negative = inhibition [2] -4.87% | activity, negative = inhibition [3] 0.715% | Potency [4] > 20.6 µM

NC(=O)/C(=N\O)c1ccccc1
inactive: activity change, negative = inhibition [1] -4.98% | activity change, negative = inhibition [2] 15.2% | activity, negative = inhibition [3] -0.233% | Potency [4] > 20.6 µM

COc1cccc(OC)c1C(=O)N1CCN(S(=O)(=O)c2ccc(C)cc2)CC1
inactive: activity change, negative = inhibition [1] -12.3% | activity change, negative = inhibition [2] -1.17% | activity, negative = inhibition [3] 6.68% | Potency [4] > 20.6 µM

COc1ccccc1-c1c(C)oc2c(CN3CCN(C)CC3)c(O)ccc2c1=O
inactive: activity change, negative = inhibition [1] 1.13% | activity change, negative = inhibition [2] 5.13% | activity, negative = inhibition [3] 4.08% | Potency [4] > 20.6 µM

Nc1nnnn1N=C1CCCCC1
inactive: activity change, negative = inhibition [1] -7.36% | activity change, negative = inhibition [2] 0.933% | activity, negative = inhibition [3] -8.04% | Potency [4] > 20.6 µM

O=C(NCCCn1ccnc1)c1cccnc1
inactive: activity change, negative = inhibition [1] 14.4% | activity change, negative = inhibition [2] -7.91% | activity, negative = inhibition [3] 6.38% | Potency [4] > 20.6 µM

CCCCc1nc(N2CCOCC2)c(C#N)c2c1CCCC2
inactive: activity change, negative = inhibition [1] -10.8% | activity change, negative = inhibition [2] -27.2% | activity, negative = inhibition [3] -8.28% | Potency [4] > 20.6 µM

COc1ccccc1-n1c(=O)c2c3c(sc2n2c(SC)nnc12)CCC3
inactive: activity change, negative = inhibition [1] 6.29% | activity change, negative = inhibition [2] -21.2% | activity, negative = inhibition [3] 14.3% | Potency [4] > 20.6 µM

COC(=O)C(NC(C)=O)(Nc1nc2ccc(S(C)(=O)=O)cc2s1)C(F)(F)F (stereo not given)
inactive: activity change, negative = inhibition [1] -0.134% | activity change, negative = inhibition [2] 7% | activity, negative = inhibition [3] -5.35% | Potency [4] > 20.6 µM

CC1(C)Cc2ccccc2-c2c1c(=O)n(-c1ccccc1)c1nnnn21
inactive: activity change, negative = inhibition [1] -13.7% | activity change, negative = inhibition [2] -24.9% | activity, negative = inhibition [3] 2.44% | Potency [4] > 20.6 µM

COc1ccc2c(c1)[nH]c1c(=O)n(CC3CCCO3)cnc12 (stereo not given)
inactive: activity change, negative = inhibition [1] -4.81% | activity change, negative = inhibition [2] 16.4% | activity, negative = inhibition [3] 2.17% | Potency [4] > 20.6 µM
